Consider 23 compounds from PubChem BioAssay.

Assay [1] can be described thus: antimalarial activity against Dd2 strain (AID 2302;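 active = growth inhibition above 50% at the single 2 µM test dose, taken to imply half-maximal potency below 2 µM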;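 note: 0% = DMSO untreated growth and 100% = chloroquine plus artemisinin killed control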). Conditions: P. falciparum Dd2 in RBCs, LDH growth readout, 72 h; at 2 µM; active compounds read high.
The target in assay [2] is L-lactate dehydrogenase (Plasmodium falciparum (isolate CDC / Honduras)) (UniProt Q27743). Put plainly: PfLDH activity inhibition – cell lysate, 3D7 strain, counter-screen for P. falciparum growth inhibition project (AID 2304).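 Note: 0% = vehicle and 100% = reference inhibitor.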 The note with it: P. falciparum 3D7 crude extract, LDH APAD/NBT absorbance; at 2 µM; active compounds read high. A general note: Counterscreens check selectivity or assay interference.

Assay [3] is described as follows: inhibition of 3D7 malaria parasite growth – strain 3D7 (AID 2306).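 Note: 0% = DMSO wells and 100% = chloroquine plus artemisinin control wells.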 Conditions: P. falciparum 3D7 erythrocytic growth, LDH absorbance, 72 h; at 2 µM; active compounds read high.
The target of assay [4] is Calcium-dependent protein kinase 1 (Plasmodium falciparum (isolate 3D7)) (UniProt P62344). Put plainly: PfCDPK1 kinase inhibitors, biochemical, TCAMS library (AID 1159585; cut-off not given, nearly all actives have IC50 up to about 0.98 µM;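 note: inhibitors leave more ATP so luminescence rises with inhibition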). Conditions: recombinant PfCDPK1, Kinase-Glo ATP depletion luminescence. (Kinase-Glo measures the ATP left after a reaction by luminescence.)
Assay [5] deals with Plasmodium falciparum protein kinase 6 (PK6, PF3D7_1337100) (UniProt Q8IDW1). Put plainly: PfPK6 kinase inhibitors, biochemical, TCAMS library (AID 1159586). Conditions: recombinant PfPK6, Kinase-Glo ATP depletion luminescence.
Assay [6] has as its target Protein kinase 7 (PK7), Plasmodium falciparum 3D7 (PF3D7_0213400) (UniProt Q7YTF7). Put plainly: inhibition of Plasmodium PK7 catalytic activity – biochemical, TCAMS antimalarial set, Kinase-Glo luminescence (AID 1159587). The note with it: recombinant PfPK7, Kinase-Glo ATP depletion luminescence.
Assay [7] has as its target Calcium-dependent protein kinase 4 (Plasmodium falciparum (isolate 3D7)) (UniProt Q8IBS5). Put plainly: PfCDPK4 kinase inhibitors, biochemical, TCAMS library (AID 1159588; cut-off not given, nearly all actives have IC50 up to about 0.91 µM). Conditions: recombinant PfCDPK4, Kinase-Glo ATP depletion luminescence.
A short description of assay [8]: human hepatoma cell viability loss – ATP luminescence, cytotoxicity control for P. falciparum antimalarial project, primary screen (AID 2303;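 active = inhibition above 50%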;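 note: 0% = DMSO wells and 100% = digitonin-killed cells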). The note with it: HepG2 viability, 24-48 h, at 10 µM, active compounds read high.

Molecules are shown by their SMILES. Values without a mark were called inactive. For some assays here: Potency and affinity values are given separately. Active and inactive are the calls of the source. Unless noted, the rule behind the calls is not given here.

Chain of Plasmodium falciparum protein kinase 6 (PK6, PF3D7_1337100) (Q8IDW1 1-305): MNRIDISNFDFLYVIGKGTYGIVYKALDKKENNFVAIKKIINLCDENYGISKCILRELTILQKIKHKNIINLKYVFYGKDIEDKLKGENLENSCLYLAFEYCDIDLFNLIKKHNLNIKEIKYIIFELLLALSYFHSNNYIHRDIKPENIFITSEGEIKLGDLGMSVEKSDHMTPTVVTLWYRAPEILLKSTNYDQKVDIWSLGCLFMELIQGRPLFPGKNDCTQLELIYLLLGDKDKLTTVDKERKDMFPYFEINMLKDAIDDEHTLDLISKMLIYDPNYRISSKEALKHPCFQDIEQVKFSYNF
Chain of L-lactate dehydrogenase (Plasmodium falciparum (isolate CDC / Honduras)) (Q27743 whole entry, looked up): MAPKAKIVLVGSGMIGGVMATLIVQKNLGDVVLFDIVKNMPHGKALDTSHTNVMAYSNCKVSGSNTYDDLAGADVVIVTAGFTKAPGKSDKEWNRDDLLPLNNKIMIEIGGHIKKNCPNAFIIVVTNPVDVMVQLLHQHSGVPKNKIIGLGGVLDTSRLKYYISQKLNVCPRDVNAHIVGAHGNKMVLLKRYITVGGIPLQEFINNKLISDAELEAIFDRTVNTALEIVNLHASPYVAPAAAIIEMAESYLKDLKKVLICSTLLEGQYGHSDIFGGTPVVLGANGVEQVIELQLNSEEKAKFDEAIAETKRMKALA
Chain of Calcium-dependent protein kinase 4 (Plasmodium falciparum (isolate 3D7)) (Q8IBS5 whole entry, looked up): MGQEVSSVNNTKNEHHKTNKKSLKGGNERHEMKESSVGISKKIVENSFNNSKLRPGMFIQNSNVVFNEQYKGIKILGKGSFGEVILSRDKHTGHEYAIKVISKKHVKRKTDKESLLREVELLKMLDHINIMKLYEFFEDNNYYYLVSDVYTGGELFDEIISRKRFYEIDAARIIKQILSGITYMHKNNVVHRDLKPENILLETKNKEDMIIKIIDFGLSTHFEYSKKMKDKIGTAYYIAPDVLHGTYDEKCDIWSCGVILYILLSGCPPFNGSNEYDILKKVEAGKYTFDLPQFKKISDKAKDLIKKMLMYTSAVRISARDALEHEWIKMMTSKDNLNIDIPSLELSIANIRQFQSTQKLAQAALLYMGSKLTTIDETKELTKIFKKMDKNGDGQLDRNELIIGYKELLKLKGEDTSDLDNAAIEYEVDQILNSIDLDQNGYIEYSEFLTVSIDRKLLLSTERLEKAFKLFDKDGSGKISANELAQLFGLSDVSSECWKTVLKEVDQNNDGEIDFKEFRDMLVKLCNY
Chain of Calcium-dependent protein kinase 1 (Plasmodium falciparum (isolate 3D7)) (P62344 whole entry, looked up): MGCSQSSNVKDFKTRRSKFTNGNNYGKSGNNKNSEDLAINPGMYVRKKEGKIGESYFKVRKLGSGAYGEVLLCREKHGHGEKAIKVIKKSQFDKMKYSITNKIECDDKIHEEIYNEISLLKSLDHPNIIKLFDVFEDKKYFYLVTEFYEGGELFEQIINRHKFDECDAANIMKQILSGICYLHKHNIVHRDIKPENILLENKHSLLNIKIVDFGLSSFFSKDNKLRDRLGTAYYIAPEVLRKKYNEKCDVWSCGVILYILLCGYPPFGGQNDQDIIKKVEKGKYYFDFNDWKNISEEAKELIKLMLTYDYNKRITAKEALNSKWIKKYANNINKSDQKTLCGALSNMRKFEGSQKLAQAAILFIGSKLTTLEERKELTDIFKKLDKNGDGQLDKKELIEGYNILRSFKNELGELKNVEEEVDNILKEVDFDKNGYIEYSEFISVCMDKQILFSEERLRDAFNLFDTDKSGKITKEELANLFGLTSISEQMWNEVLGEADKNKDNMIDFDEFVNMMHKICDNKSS
Chain of Protein kinase 7 (PK7), Plasmodium falciparum 3D7 (PF3D7_0213400) (Q7YTF7 1-343): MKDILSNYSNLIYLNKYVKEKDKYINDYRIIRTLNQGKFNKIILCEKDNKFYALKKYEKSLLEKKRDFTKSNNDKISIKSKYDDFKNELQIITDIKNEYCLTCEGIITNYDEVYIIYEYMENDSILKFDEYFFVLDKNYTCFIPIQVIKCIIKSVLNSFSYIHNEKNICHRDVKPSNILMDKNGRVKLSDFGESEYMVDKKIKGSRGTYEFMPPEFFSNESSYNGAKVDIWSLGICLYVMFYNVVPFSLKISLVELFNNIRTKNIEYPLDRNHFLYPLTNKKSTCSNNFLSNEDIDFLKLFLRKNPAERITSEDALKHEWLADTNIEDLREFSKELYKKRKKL

Turning to `CC(C)Oc1ccc2ccccc2c1CNCCCCCCNCc1c(OC(C)C)ccc2ccccc12`, the growth inhibition in assay [1] is 90% (active); in assay [3], 99% (active). In addition, the inhibition in assay [2] was -7%. Also, the result in assay [4], in assay [5], in assay [6] and in assay [7] was inactive.

`CN(C)S(=O)(=O)n1ncc2c3c(N)nc(N)nc3ccc21`: the results for the growth inhibition in assay [1] and in assay [3] were 0% and 96% (active), respectively. Moreover, the inhibition in assay [2] was -4%. For the same compound, the outcome in assay [4], in assay [5], in assay [6] and in assay [7] was inactive.

Take `Cc1[nH]c(C)c(-c2ccc(Sc3ccc(Cl)cc3)cc2)c(=O)c1Br`: the figures for the growth inhibition in assay [1] and in assay [3] were 97% (active) and 98% (active), respectively. Besides, the inhibition in assay [2] is 0%. Also, the outcome in assay [4], in assay [5], in assay [6] and in assay [7] was inactive.

On to `CCCCCCOc1ccc2ccccc2c1CNCCCCCCNCc1c(OCCCCCC)ccc2ccccc12`, for which the values for the growth inhibition in assay [1] and in assay [3] were 55% (active) and 85% (active), respectively. Besides, the inhibition in assay [2] was 6%. The outcome in assay [4], in assay [5], in assay [6] and in assay [7] was inactive.

For the compound `Cc1[nH]c(C)c(-c2ccc(Oc3cccc(OC(F)(F)F)c3)cc2)c(=O)c1Br`, the growth inhibition was 96% (active) in assay [1] and 100% (active) in assay [3]. In addition, the inhibition in assay [2] was -7%. The result in assay [4], in assay [5], in assay [6] and in assay [7] was inactive.

On to `CC(=O)Oc1c(Cl)c(C)nc(C)c1-c1ccc(Oc2ccc(Cl)cc2)cc1`, for which the growth inhibition was 96% (active) in assay [1] and 98% (active) in assay [3]. Moreover, the inhibition in assay [2] is 0%. Moreover, the outcome in assay [4], in assay [5], in assay [6] and in assay [7] was inactive.

`CCOC(=O)N1CCN(CCCCCNc2cc(C)nc(/N=C(\N)Nc3ccc(Cl)cc3)n2)CC1`: the growth inhibition in assay [1] was 0%; in assay [3], 101% (active). Besides, the inhibition in assay [2] is -1%. Besides, the outcome in assay [4], in assay [5], in assay [6] and in assay [7] was inactive.

With `Nc1nc(N)c2c3c(ccc2n1)CCC3`, the growth inhibition in assay [1] is 2%; in assay [3], 92% (active). Also, the inhibition in assay [2] was -3%. For the same compound, the result in assay [4], in assay [5], in assay [6] and in assay [7] was inactive.

Regarding `Cc1cccc(-c2c(C)nc(N)nc2N)c1`, the growth inhibition in assay [1] was -9%; in assay [3], 88% (active). Besides, in assay [2], the inhibition was -6%. Also, the result in assay [4], in assay [5], in assay [6] and in assay [7] was inactive.

In the case of `CC(C)(C)OC(=O)N[C@@H](CS(=O)(=O)CCN=C(N)COCc1ccccc1)C(=O)OC(C)(C)C`, the growth inhibition is 76% (active) in assay [1] and 88% (active) in assay [3]. Moreover, in assay [2], the inhibition is 4%. The result in assay [4], in assay [5], in assay [6] and in assay [7] was inactive.

Consider `CC(C)(C)c1cc(Cl)cc(C(=O)Nc2cc([N+](=O)[O-])ccc2Cl)c1O`, for which the values for the inhibition in assay [8] and in assay [2] were 79% (active) and 2%, respectively. In addition, the growth inhibition in assay [3] is 91% (active). In addition, the result in assay [4], in assay [5], in assay [6] and in assay [7] was inactive.

`COc1ccc2c(c1CCNCCCCNCCc1c(OC)ccc3c1CCCC3)CCCC2`: the growth inhibition in assay [1] is 25%; in assay [3] it was 101% (active). Besides, the inhibition in assay [2] is 7%. Also, the result in assay [4], in assay [5], in assay [6] and in assay [7] was inactive.

Take `CCOc1cc(OCC)c2ccccc2c1CNCCCCCCNCc1c(OCC)cc(OCC)c2ccccc12`: the growth inhibition in assay [1] is 89% (active); in assay [3], 101% (active). Further, in assay [2], the inhibition was 2%. Moreover, the outcome in assay [4], in assay [5], in assay [6] and in assay [7] was inactive.

As for `Cc1cc(OCCCN2CCCC2)ccc1NC(=O)COc1ccc(Cl)cc1C(=O)c1cc(C#N)cc(C(F)(F)F)c1`, the inhibition was 18% in assay [8] and 2% in assay [2]. In assay [3], the growth inhibition was 85% (active). The result in assay [4], in assay [5], in assay [6] and in assay [7] was inactive.

Turning to `Cc1ccc(Cc2cccc3nc(N)nc(N)c23)cc1`, the growth inhibition in assay [1] is 0%; in assay [3] it was 92% (active). Also, the inhibition in assay [2] was -2%. Moreover, the outcome in assay [4], in assay [5], in assay [6] and in assay [7] was inactive.

Take `Nc1nc(N)c2cc(Cc3ccccc3Cl)cnc2n1`: the growth inhibition is -2% in assay [1] and 93% (active) in assay [3]. In addition, the inhibition in assay [2] was 4%. Besides, the result in assay [4], in assay [5], in assay [6] and in assay [7] was inactive.

For the compound `CCn1c(-c2nonc2N)nc2c(-c3cccc(NC(=O)NCc4ccccc4)c3)ncc(OCCCN)c21`, the inhibition in assay [8] is 5%; in assay [2] it was -7%. Also, the growth inhibition in assay [3] was 99% (active). The result in assay [4], in assay [5], in assay [6] and in assay [7] was inactive.

As to `C=CC(C)C1OC(=O)c2cc(OC)cc(OC)c21` (stereo unspecified), the inhibition in assay [8] was 100% (active); in assay [2], -4%. Further, the growth inhibition in assay [3] is 100% (active). In addition, the outcome in assay [4], in assay [5], in assay [6] and in assay [7] was inactive.

For `Oc1ccc(CNCC2CCN(CC3CCCCC3)CC2)cc1`, the inhibition in assay [8] was 9%; in assay [2], -1%. In assay [3], the growth inhibition was 82% (active). Besides, the outcome in assay [4], in assay [5], in assay [6] and in assay [7] was inactive.

With `CCc1ccc(Cc2cnc3nc(N)nc(N)c3c2C)cc1`, the growth inhibition in assay [1] was -1%; in assay [3], 97% (active). In addition, the inhibition in assay [2] is 0%. The result in assay [4], in assay [5], in assay [6] and in assay [7] was inactive.

As to `CCc1cc(COc2ccc(CNCCC(C)C)cc2I)c(OCc2ccccc2)c(COc2ccc(CNCCC(C)C)cc2I)c1`, the results for the growth inhibition in assay [1] and in assay [3] were 15% and 89% (active), respectively. The inhibition in assay [2] is 0%. The result in assay [4], in assay [5], in assay [6] and in assay [7] was inactive.

In the case of `O=C(NNC(=O)c1ccc(CN2CCC(c3nc4ccccc4[nH]3)CC2)cc1)Nc1ccc(Oc2ccccc2)cc1`, the results for the inhibition in assay [8] and in assay [2] were -2% and 0%, respectively. The growth inhibition in assay [3] was 86% (active). In addition, the result in assay [4], in assay [5], in assay [6] and in assay [7] was inactive.

In the case of `COc1cccc2c(O)c(CNC3CCCCC3)ccc12`, the growth inhibition in assay [1] is 98% (active); in assay [3], 100% (active). For the same compound, the inhibition in assay [2] is 3%. For the same compound, the outcome in assay [4], in assay [5], in assay [6] and in assay [7] was inactive.

The term inhibition denotes the change of the read-out against control, counted positive when it falls.
